Reference: PubChem BioAssay (NCI)
About 83,000 compounds went through this panel and 20% of them were active in at least one assay; those are over-represented in the sample as a whole.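 A percent growth of 40 corresponds to 60% growth inhibition; 0 means no net growth; -100 means all cells died. Active threshold: below 10.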 Values without a mark were called inactive. Calls of active or inactive are those of the source.

How the values were obtained:
Test in all cases: NCI-60 one-dose screen, 48 h (100 = growth as untreated, 0 = no growth, -100 = all killed)
Conditions in all cases: 10 µM unless noted
NCI-H23 lung = test system: NCI-H23 lung
NCI-H226 lung = test system: NCI-H226 lung
NCI-H322M lung = test system: NCI-H322M lung
HOP-62 NSCLC = test system: HOP-62 NSCLC
NCI-H460 lung = test system: NCI-H460 lung
HOP-92 NSCLC = test system: HOP-92 NSCLC
NCI-H522 lung = test system: NCI-H522 lung
A549/ATCC NSCLC = test system: A549/ATCC NSCLC
786-0 renal = test system: 786-0 renal
COLO 205 colon = test system: COLO 205 colon

SMILES	growth (NCI-H23 lung)	growth (NCI-H226 lung)	growth (NCI-H322M lung)	growth (HOP-62 NSCLC)	growth (NCI-H460 lung)	growth (HOP-92 NSCLC)	growth (NCI-H522 lung)	growth (A549/ATCC NSCLC)	growth (786-0 renal)	growth (COLO 205 colon)
CC(=O)O[C@H]1C(=O)[C@@]2(C)[C@H]([C@H](OC(=O)c3ccccc3)[C@]3(O)C[C@H](OC(=O)[C@H](OC(=O)OC[C@@H]4COC(C)(C)O4)[C@@H](NC(=O)c4ccccc4)c4ccccc4)C(C)=C1C3(C)C)[C@]1(OC(C)=O)CO[C@@H]1C[C@@H]2O	19.9%	60.4%	14.4%	19.3%	3.59% (active)	64.6%	1.08% (active)	11.9%	19.4%	-28.4% (active)
CCOC(=O)[C@@H](C)C[C@H](Cc1ccccc1)NC(=O)c1nc([C@@H](C[C@H](C(C)C)N(C)C(=O)[C@@H](NC(=O)[C@H]2CCCCN2C)C(C)C)OC(C)=O)sc1CCOCc1ccccc1	14.7%	-80.6% (active)	11.9%	-42.7% (active)	-54.8% (active)	-16.5% (active)	-49.2% (active)	-31.1% (active)	-38.6% (active)	-70.9% (active)
CC12CC(=O)C3(SC#N)C(CCC4=CC(=O)CCC43C)C1CCC2=O (stereo not given)	99.1%	94.1%	96%	106%	96.2%	90.7%	-3.58% (active)	107%	90%	66%
ClCCN(CCCl)c1ccc(-n2cnc3c(Cl)ncnc32)cc1	-69% (active)	97.5%	58.7%	87%	47.8%	-1.92% (active)	-76.9% (active)	85.2%	106%	65.8%
O[C@H](CN1CC1)[C@@H](O)CN1CC1	65.8%	79.7%	103%	61.8%	15.5%	87%	93.9%	66.3%	43.2%	76.7%
C[C@@H]1CCC2[C@@H](C)[C@H](OC(=O)CCC(=O)NCCNC(=O)Cc3cc(=O)oc4cc(N(C)C)ccc34)O[C@@H]3O[C@]4(C)CC[C@@H]1C23OO4 (stereo not given in full)	21.5%	65.3%	79.2%	82.8%	39.4%	29.3%	-4.8% (active)	51.4%	36.7%	47.6%
Nc1ccc(Cl)cc1	99.3%	92.1%	106%	90.3%	109%	85.5%	89.3%	78.7%	97.7%	95.9%
c1cc2c(c3c1CCNC3)OCO2	94.8%	103%	102%	96.6%	114%	120%	75.6%	66%	96.2%	112%
O=C(CC1(O)C(=O)Nc2ccc(Cl)cc21)c1ccc(C(=O)NCC2CCC3(CC2)OOC2(CCCCC2)OO3)cc1 (stereo not given)	32.1%	53.3%	77.7%	-55.4% (active)	-55.4% (active)	-70.3% (active)	-1.69% (active)	-55.4% (active)	-65.6% (active)	1.29% (active)
CCOC(=O)[C@@H](C)C[C@H](Cc1ccccc1)NC(=O)c1csc([C@@H](C[C@H](C(C)C)N(C)C(=O)[C@H](CC)NC(=O)[C@H]2CCCCN2C)OC(C)=O)n1	28.4%	65.2%	43.1%	20.2%	6.53% (active)	41.5%	-22.8% (active)	7.92% (active)	8.33% (active)	-61.6% (active)
CC(C)[C@]12O[C@H]1[C@@H]1O[C@]13[C@]1(O[C@H]1C[C@H]1c4c(C(=O)c5ccccc5)oc(OC(=O)c5ccccc5)c4CC[C@@]13C)[C@@H]2O	-14.9% (active)	-12.8% (active)	9.46% (active)	-0.399% (active)	9.07% (active)	-9.38% (active)	-39.6% (active)	1.72% (active)	1.31% (active)	-57% (active)
[Cl][Hg][c]1cc[c]([Hg][Cl])o1	63.5%	99.1%	96.9%	72.9%	68.6%	-29.1% (active)	2.99% (active)	88.4%	-74.8% (active)	6.94% (active)
Cc1ccc(Nc2nc3c(s2)C2=CC[C@@H]4[C@H](CC[C@]5(C)C(=O)CC[C@@H]45)[C@@]2(C)CC3)cc1	58.4%	69.5%	61.8%	43.4%	38.9%	78.6%	56.3%	55.8%	9.1% (active)	63.5%
COC(=O)[C@@H](C)C[C@H](Cc1ccccc1)NC(=O)c1csc([C@@H](C[C@H](C(C)C)N(C)C(=O)[C@@H](NC(=O)CN(C)C)C2CC2)OC(C)=O)n1	25%	19.1%	47.7%	19.1%	10.3%	26.4%	-44.7% (active)	13.5%	21%	-72.8% (active)
CN1C(=O)C(=Cc2cn(Cc3ccccc3)c3ccccc23)C(=O)N(C)C1=O	80.4%	-71% (active)	72.3%	73.6%	0.11% (active)	65.1%	92.6%	81.7%	93.9%	1.43% (active)
ClCCN(CCCl)Cc1ccc(Nc2ccnc3cc(Cl)ccc23)cc1	36.6%	70.2%	79%	31.3%	2.98% (active)	-4.98% (active)	-34.7% (active)	39.2%	8.84% (active)	50.6%
CNC(=O)Oc1cccc(C(F)(F)F)c1	108%	90%	125%	107%	114%	106%	95.2%	103%	105%	107%
NC(CCl)CCl	104%	94.6%	102%	-100% (active)	110%	109%	100%	102%	107%	-100% (active)
CC(=O)O[C@H](C[C@H](C(C)C)N(C)C(=O)[C@@H](NC(=O)[C@H]1CCCCN1C)C(C)(C)C)c1nc(C(=O)N[C@@H](Cc2ccccc2)C[C@H](C)C(=O)O)cs1	37.8%	61.4%	41.8%	19.7%	4.25% (active)	35.3%	-24.7% (active)	9.66% (active)	11.1%	-59.1% (active)
COc1cccc(/C=C/[N+](=O)[O-])c1	43.3%	65.2%	88.8%	89.9%	100%	78.9%	63.2%	61.2%	54.6%	19.5%
C=C1C[C@](OC)([C@H](O)C(=O)N[C@@H](OC)[C@@H]2C[C@@H](O)C(C)(C)[C@@H](C[C@@H](COC)OC)O2)O[C@H](C)[C@@H]1C	-27.7% (active)	-75.5% (active)	-21% (active)	-35.4% (active)	-41.4% (active)	-65.1% (active)	-55.1% (active)	-49.1% (active)	-61.9% (active)	-15.6% (active)
N/C(=N\N=C\c1ccc(-c2ccccc2)cc1)N[N+](=O)[O-]	41%	73.6%	52.7%	38.2%	16.4%	51.6%	18.2%	38.4%	40.6%	24.9%
C1CCC2(CC1)OOCNCOO2	98.2%	107%	97.4%	103%	108%	122%	89.7%	102%	105%	115%
O=C1C2CCC1C(N1CCCC1)CC2 (stereo not given)	105%	95.9%	92.5%	101%	103%	85.5%	94.9%	97.8%	98.4%	107%
CC(C)OC(=O)[C@H](C)NP(=O)(Oc1ccccc1)C1CCCN(O)C1=O (stereo not given in full)	89.6%	70.9%	84.6%	111%	105%	104%	97.6%	105%	94.3%	93.1%
COc1ccc(O)c(CNC(=O)CN2CCCC2=O)c1	103%	99.4%	95.6%	97.1%	97.5%	86.1%	101%	105%	105%	100%
